Screening data (PubChem BioAssay)
Shown are actives, neighbours in structure and some others; about 21% of the full set was active somewhere.
Pf growth 48h: Primary qHTS for delayed death inhibitors of the malarial parasite plastid, 48 hour incubation; Potency, µM (top dose mostly 28.7 µM), actives largely listed as inhibitors; P. falciparum luciferase growth in erythrocytes, 48 h; hit rate 5.9% among 310,000
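Parasite viability was followed by luminescence of a genomically integrated firefly luciferase. Cultures held 0.1% parasitemia at 2% hematocrit (final), incubated under 5% CO2 at 37 C.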
Shiga toxin inh: A qHTS for Small Molecule Inhibitors of Shiga Toxin | Vero cells, Shiga toxin protein synthesis inhibition reporter | inhibition, % at 38.7 µM | hit rate 9.2% among 290,000; in the data active = inhibition mostly above about 28%, no sharp cut-off; inactive = mostly below about 43%
Pf growth 96h: Primary qHTS for delayed death inhibitors of the malarial parasite plastid, 96 hour incubation; P. falciparum luciferase reporter growth, 96 h; Potency, µM (highest dose often 28.7 µM), hits mostly inhibitors; hit rate 6.9% among 320,000; AID 504834, 2011
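Infected RBCs, 2% Hct / 0.05% parasitemia final; luciferase-reporter P. falciparum; cpd 96 h, 37 C, 5% CO2; luciferase detection reagent; luminescence.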
Cycloheximide cs: Cycloheximide Counterscreen for Small Molecule Inhibitors of Shiga Toxin; cell reporter, cycloheximide protein synthesis inhibition counterscreen; max response, %; hit rate 12% among 300,000; AID 2314, 2010; in the data active = max response mostly above about 13%, no sharp cut-off; inactive = mostly below about 14%; also: read at 38.3 µM for the half of the compounds with a filed dose
A number is an active result; n = inactive; u = inconclusive; x = no result given; + = active, no number; ! = not active in a repeat. Unless noted, calls follow the shape of the dose curve; as a rule, active = well fitted inhibition curve with a large enough effect; inconclusive = small, poorly fitted or top-dose-only effect, or another doubt; inactive = no such curve, though single readings can be large or run the other way.

SMILES | Pf growth 48h | Shiga toxin inh | Pf growth 96h | Cycloheximide cs
COc1ccc(C(=O)OCC(=O)Nc2ccc3c(c2)OCO3)cc1S(=O)(=O)N1CCOCC1 | u | x | n | x
CCCCCCOC(=O)C(C#N)c1nc2ccccc2nc1N1CCN(CC)CC1 (configuration not stated) | u | n | u | n
O=C(Nc1ccc2ccccc2c1)C(c1ccccc1)C1CCCC1 (configuration not stated) | 8.3µM | n | 2.1µM | n
CCN1CCN(C(=O)c2ccc3c(c2)N(Cc2ccccc2F)C(=O)c2ccccc2S3(=O)=O)CC1 | u | n | n | n
C/C(=N/NC(=O)CNC(=O)c1ccco1)c1ccco1 | n | n | n | n
CCOC(=O)c1cnn(-c2ccccc2)c1N | x | n | n | 30.9
Cc1ccc(NC(=O)CSc2nnc(-c3cccnc3)o2)c(C)c1 | n | x | n | x
COc1ccc(CNC(=O)C(C)OC(=O)c2cccs2)cc1 (configuration not stated) | n | n | n | n
O=C1OC(c2ccc3c(c2)OCO3)N(C(=O)c2ccc(Cl)c(Cl)c2)c2ccccc21 (configuration not stated) | u | 117.5 | x | 38.8
Cc1ccc(N(CC(=O)NC2CCCCCC2)S(=O)(=O)c2c(C)nn(C)c2C)cc1 | n | n | 12µM | n
CN(C)S(=O)(=O)c1ccc(Cl)c(C(=O)NNC(=O)Cn2ccc(C(F)(F)F)n2)c1 | u | x | n | x
CC(CCn1cccn1)NC(=O)c1cc(COc2ccc(F)cc2F)on1 (configuration not stated) | n | n | u | n
Cc1c(S(=O)(=O)NC2CCCCC2)c(=O)n(C)c(=O)n1C | n | x | n | x
Cn1nc(C(F)(F)F)c2cc(C(=O)Nc3ccc(C(F)(F)F)cc3)sc21 | 6.57µM | n | u | n
COC(=O)c1cccc(C(=O)Nc2cnc3ccccc3c2)n1 | n | n | n | n
COc1ccccc1CNC(=O)Cc1ccc(Br)cc1 | u | + | n | 35
COc1ccc(NC(=O)CN2CCC(C)CC2)cc1 | n | 30 | x | 16
CC(=O)Oc1cccc(C(=O)Nc2ccc(NC(=O)c3cccs3)cc2)c1 | n | 163 | n | 42
O=C(CSc1nnc2ccccn12)N1CCOCC1 | n | n | x | n
C/C(=N\Nc1nc(C)cc(-c2ccccc2)n1)c1ccccc1 | u | n | n | 17
O=S(=O)(c1c(F)cccc1F)N1CCN(S(=O)(=O)c2c(F)cccc2F)CC1 | x | n | x | n
CCOC(=O)Cn1c(=O)c(F)cn(Cc2ccc(OC)c([N+](=O)[O-])c2)c1=O | n | n | 10µM | n
Cc1ccc(-c2nn(-c3ccccc3)cc2/C=C/C(=O)Nc2nccs2)cc1 | u | n | u | n
COc1ccc(/C=C(/C(=O)Nc2ccccc2C(=O)N2CCCC2)c2ccccc2)cc1 | 6.6µM | n | u | n
CCOCCCN(C)C1CCN(C(=O)c2oc3ccccc3c2NC(=O)c2cccc([N+](=O)[O-])c2)CC1 | u | n | n | n
SMILES | Pf growth 48h | Shiga toxin inh | Pf growth 96h | Cycloheximide cs
COc1cc(C(=O)OCC(=O)N2CC(C)OC(C)C2)cc(OC)c1OC (configuration not stated) | n | n | n | n
O=C(CNC(=O)c1ccccc1F)NCCc1ccc(Cl)cc1 | n | n | n | n
CC(=O)NNC(=S)NC(=O)C(c1ccccc1)c1ccccc1 | 2.08µM | n | u | n
N#Cc1nc(-c2cccs2)oc1NCC1CCCO1 (configuration not stated) | n | n | n | 9.3
CC(=O)Nc1ccc(S(=O)(=O)NCC(=O)OCC(=O)c2cc(C)n(-c3ccc4c(c3)OCO4)c2C)cc1 | n | n | u | n
CCC(Sc1nc(N)cc(N)n1)C(=O)O (configuration not stated) | x | n | 3.3µM | n
CCN(CC)c1ccc(NC(=O)COc2ccccc2C)cc1S(=O)(=O)Nc1ccccc1OC | 9.3µM | n | u | n
COc1ccc(-c2noc(Cc3cccs3)n2)cc1 | n | 82 | n | 32
CSc1ccccc1NS(=O)(=O)c1cccc2nonc12 | n | n | n | n
CCn1c(O)c(C=NC2CCCC(C)C2C)sc1=S (configuration not stated) | n | 110 | u | 51
COc1ccc(NC(=O)c2ccc(C)cc2Cl)c([N+](=O)[O-])c1 | n | n | 3.7µM | 37
O=C(N/N=C/c1cccnc1)c1cccc(Br)c1 | n | n | 6.6µM | 17
NC(=O)c1cccc(C[C@H](C(=O)O)N2C(=O)c3ccc(C(=O)O)cc3C2=O)c1 | u | n | n | n
CSc1nsc(SCC(=O)Nc2ccccc2C(N)=O)n1 | n | 38 | n | 11
Cc1ccc(NC(=O)c2cccc3ccccc23)cc1 | n | 173 | n | 33
COc1cc(OC)cc(-c2c(-c3cccs3)c3cc(-c4ccc(OC)c(OC)c4)ccc3n2C)c1 | 6.57µM | x | u | x
C/C=C/C(O)c1ccc2ccccc2c1 (configuration not stated) | n | 26! | u | 20!
CC(=O)c1cc2c(cc1NC(=O)CN1Cc3ccccc3C1=O)OCO2 | n | n | n | n
CCCOc1ccccc1OCC(=O)Nc1ccc(S(=O)(=O)N2CCCCC2)cc1 | u | x | 10.4µM | x
Cc1ccc(S(=O)(=O)N2CCC(C(=O)Nc3ccc(N4CCOCC4)cc3)CC2)cc1C | 4.15µM | x | u | x
O=C(CNC(=O)c1cccs1)OCC(=O)c1ccc(Cl)cc1 | n | n | u | n
CC1Cc2ccccc2N1C(=O)c1ccnc(C(C)(C)C)c1 (configuration not stated) | 12µM | n | n | n
c1cn2c(Nc3ccc4c(c3)OCCO4)c(-c3ccc(N4CCOCC4)cc3)nc2cn1 | u | 53 | u | 24
COc1cccc(C(=O)COc2cccc(NC(=O)c3ccco3)c2)c1 | n | n | n | n
COc1ccc(NC(=O)CC2CCCC2)cc1OC | n | n | n | n
SMILES | Pf growth 48h | Shiga toxin inh | Pf growth 96h | Cycloheximide cs
O=C(NCc1ccccn1)Nc1ccc2c(c1)OCO2 | n | 101.2 | n | 57.1
Cc1ccccc1-c1nnc(SCc2ccccc2F)o1 | n | 87 | u | 58
CCCC(=O)C1=C(c2ccccc2)C(C#N)(C#N)C(C#N)=C1N | n | n | n | n
O=C(COC(=O)c1sc2ccccc2c1Cl)NC1CCCCC1 | n | n | n | 20
COCCSc1nnc(NC(=O)C2CC(=O)N(CCc3ccc(F)cc3)C2)s1 (configuration not stated) | u | n | u | n
O=C(O)c1ccc(Nc2ccc([N+](=O)[O-])c3nonc23)cc1 | n | n | u | n
Cc1ccc(-c2nc(C#N)c(NCC3CCCO3)o2)cc1 (configuration not stated) | n | 81.9 | n | 24.6
CC(=O)c1ccc(N(CC(=O)NC2CCCCC2)C(=O)c2csnn2)cc1 | n | n | n | n
CC(/C=N/NC(=O)c1cc(-c2cccn2C)n[nH]1)=C\c1ccccc1 | u | n | u | n
Cc1ccc2nc(-c3ccccn3)oc2c1 | n | n | x | n
COc1cc(NC(=O)CCCNC(=O)c2ccc(Cl)cc2)cc(OC)c1OC | n | n | n | n
Cc1ccc(/C=C2\CCOC2=O)cc1 | u | n | n | 12
CCOc1cc(C(=O)N2CCC3(CC2)OCCO3)cc(OCC)c1OCC | n | n | x | n
CCOc1ccc(CCNC(=O)c2c(C)nn(-c3ccccc3)c2Cl)cc1OCC | n | n | n | n
O=C(Nc1ccc(Oc2ccccc2)nc1)C1CCCCN1Cc1cccc(O)c1 (configuration not stated) | u | n | 5.9µM | n
